According to the supplement of paper PMC10681739:
In all, about 2,700 sequences were measured (“arbitrary fluorescence units”: median about 4,100, highest 2% from about 54,000 on). For the sample, the highest values were picked, then their nearest neighbours and some sequences at random.

Biological target: T1, ETS1 (UniProt P14921)
T1 sequence: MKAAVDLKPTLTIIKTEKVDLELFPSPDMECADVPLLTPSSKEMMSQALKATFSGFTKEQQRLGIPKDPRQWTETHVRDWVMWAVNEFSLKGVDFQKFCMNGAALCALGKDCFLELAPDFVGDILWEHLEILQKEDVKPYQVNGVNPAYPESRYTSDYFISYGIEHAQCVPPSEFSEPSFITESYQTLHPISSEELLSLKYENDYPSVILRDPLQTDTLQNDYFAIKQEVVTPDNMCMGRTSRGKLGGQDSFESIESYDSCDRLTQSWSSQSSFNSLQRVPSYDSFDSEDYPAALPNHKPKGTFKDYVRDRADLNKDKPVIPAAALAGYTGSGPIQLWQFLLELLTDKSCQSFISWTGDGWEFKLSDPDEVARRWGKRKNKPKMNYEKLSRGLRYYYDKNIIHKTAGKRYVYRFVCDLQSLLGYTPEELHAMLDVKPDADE
Assay: ETS1 binding intensity (PBM fluorescence) (arbitrary fluorescence units); higher = stronger binding
Details: ETS1 concentration 10 nM
Experimental: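 gcPBM on wild-type 36-bp genomic probes with two neighbouring ETS1 sites (4-24 bp apart). Recombinant human ETS1 (10 nM) was detected with anti-ETS1 antibody fluorescence. Values are medians over 3 replicate spots. The probes sit in constant array flanks that are not printed.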

Sequence	ETS1 binding intensity
ACAGCATCCGGAGCGCCGACGCGGGACCGGAAGTGA	26000
GGCTGGGGCGGATGCCGGGGCTGTTCCGGGCCCTCC	1230
CGAGGCGGTCGCGGAAGTAGAGGAAGCCTTCGCGGT	686
GCACCCGGAAGCCGCTTGCGGGCTCCCGGAAGCGGC	8720
AGCCTTTGTATTTCCTTTCAGAGGAAACCCCAATGC	5570
TCGGACCGGAAGGAGTTGTTGGCGCTTCCGGTGGCC	15900
TCATCTCTCCTGCAGGAAGGAAGTCCTGCCTCCCAC	315
TGCAAAGCATCCTGGGTGCCAGGCTTCCTGGGGCTT	1890
CACGGTGATTTCCTGTAAACAACAGGAAATGTACAG	22700
CTTCCACATCTTCCTGCAGAGCATCCTGTCTGTGCA	4230
AGAAACGGAAAGAAAGTGACCCCTCCCTTCCTTTCA	175
GTAATACTTCGGGGAAATGCAGGATGCAGCTGCTGC	243
TGTTTACTTCCGGCTTTTCGCCTAATTCCGGCGGCC	55000
TATTCAAAGCCCACTTCCTTCCTGTAGCATTCATTC	6220
TGAAGGCTTCCGCCAAGGTGAGGGGCTTCCTCTGGG	9460
CCTCCCGGAAGCCGCTGGCCCGCGCCGGAAAAGGTG	7300
CGGGGCTCCCGGAAGCCGCCCCTTCCGCCAGCTTGC	4520
GCCGGCGAGCGGAAGAGGCTGCAGGAAGGCCGGCCC	3170
GAGGTGGGGAGGAAGAGCTGCCGGAAGTAGGCGGTG	5440

Sequence	ETS1 binding intensity
TGTGATGTTTCCTCTTGCTGTGGTTTCCTGTCATGG	4090
TGCCCGGCTTCCGGGTGGCTGCGCGGAAGCGCGGTG	20900
GGATCAGGAAGTCACGACATGGCGACCATCCTGGCT	1720
AACCACTTCCGGTGAGTAGCTTCTACTTCCGGAGAC	135000
GCGTTACTTCCGGCGCGCGGCGGGCGGAAGTCCGGG	69700
AGAAGCACACAAGGAAGTGTTTCCGGGACAGAGGGT	9030
CAGGCCGGAAGTACGTGAGAGGAGACTTCCGGCCAC	31200
CCCAGCGAGAGGTTTCCTCTTCCGGCACCTGACCCC	4930
GCTTGGCAGTCAGGAAGGACTTCCTGTTTCTGCTTC	14400
CGCCGCATCCGGTAGCGAGAGTTCAACTTCCTGACT	56600
CCACTTCCGGCATGCGCAGGGACGCACCTTCCGGCT	109000
TGCGGGGCGGAAGCCGGGGCGTGACTTCCGGCGCCG	11600
GGACCGGAAGTGCCTCCTGCGGAGGCAGGAAGTCCC	58700
TCTCGACTTCCGGTTCACCCAGCATTTCCTCTTCCC	103000
AGCATCTGCTGGGGGAAACGGAAGCAGCCCAGATGG	774
CGCCCCTGGGGCTTCCGCGGCGGAAGCCTAGCGTCC	824
TGCCACATCCTGTCTTTTTACCTCCTTTCCTGCTTA	51200
GCAGAAGGGAGGAAGAAGCAGGCGGAAGCAGCCGGT	522
